Shown are actives, neighbours in structure and some others; about 10% of the full set was active somewhere.
HP1b chromo inh = HP1-beta chromodomain-methylated histone interaction inhibition; P83916; AlphaScreen HP1-beta / biotin-H3K9me3 peptide binding; Potency, µM (top dose mostly 114 µM), inactives show at the top dose activity change, negative = inhibition, usual class: inhibitors; hit rate 0.56% among 390,000; further: potency means the concentration at half of the fitted maximal effect; nearly all actives have a fitted effect of over 70% in size
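Compound inhibition of the preformed complex between 50 nM HP1-beta and 50 nM biotinylated H3K9me3 peptide was read by AlphaScreen. Buffer was PBS pH 7.4 with 0.01% Tween-20. Incubations ran 30 min at room temperature, with 10 ug/mL donor/acceptor beads.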
G9a block = blocks human histone lysine methyltransferase G9a; Q96KQ7; G9a H3K9 monomethylation, AlphaScreen, 2 h; Potency, µM (series often up to 102 µM), for inactives: at the top dose activity, negative = inhibition, usual class: inhibitors; hit rate 8.8% among 350,000; AID 504332; further: potency means the concentration at half of the fitted maximal effect; on the % scale 0 is the no-effect control and ±100 the full control effect; nearly all actives have a fitted effect of over 75% in size
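Compounds were preincubated with 20 nM G9a for 15 min, after which biotinylated H3K9 peptide (500 nM) and SAM (20 uM) started a 2 h room-temperature reaction. Monomethylated product was quantified by antibody-based AlphaScreen chemiluminescence.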
Six1-Eya2 blk = inhibitors of human Six1/Eya2 interaction | hit rate 0.56% among 360,000 | Q15475+O00167 | activity change, % (concentration not given with the values) | AlphaScreen GST-Six1/His-Eya2 binding, biochemical; active compounds read low; in the data active means activity change below about -65%; inconclusive means mostly about -30% to -63%; further: on the % scale 0 is the no-effect control and ±100 the full control effect
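Homogeneous AlphaScreen proximity assay pairing GST-Six1 with His-tagged Eya2 (added as 5X mix: 250 nM and 500 nM) in 50 mM Tris pH 8.0, 300 mM NaCl, 1 mM TCEP. Glutathione donor and nickel acceptor beads; 1 h, 37 °C, dark.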
JMJD2A Tudor inh = JMJD2A Tudor domain (human) inhibition; O75164; AlphaScreen JMJD2A-Tudor / H3K4me3 peptide binding; Potency, µM (series often up to 114 µM), inactives show at the highest dose activity change, negative = inhibition, usual class: inhibitors; hit rate 4.4% among 390,000; AID 504339; further: potency means the concentration at half of the fitted maximal effect; on the % scale 0 is the no-effect control and ±100 the full control effect; nearly all actives have a fitted effect of over 50% in size
CtBP-E1A inh = blocks the CtBP interaction with E1A; AlphaScreen GST-E1A/His-CtBP binding, 1536-well; active compounds read low; activity change, % (concentration not given with the values); hit rate 0.49% among 340,000; in the data active means activity change below about -65%; inconclusive means mostly about -30% to -63%; further: on the % scale 0 is the no-effect control and ±100 the full control effect
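GST-E1A and His-tagged CtBP (125 nM each as 5X stock) were preincubated with pin-transferred compound for 2 h at 37 °C in the dark, then glutathione donor and nickel acceptor beads were added for 1 h before AlphaScreen reading.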
BAZ2B inh = BAZ2B (human) inhibition; Potency, µM (doses to about 114 µM), without a hit: top-dose activity change, negative = inhibition, actives largely listed as inhibitors; AID 504333; hit rate 4.4% among 360,000; Q9UIF8; AlphaScreen BAZ2B-H3K14Ac peptide displacement; further: potency means the concentration at half of the fitted maximal effect; on the % scale 0 is the no-effect control and ±100 the full control effect; nearly all actives have a fitted effect of over 60% in size
Target sequence (Q9UIF8 whole entry, looked up): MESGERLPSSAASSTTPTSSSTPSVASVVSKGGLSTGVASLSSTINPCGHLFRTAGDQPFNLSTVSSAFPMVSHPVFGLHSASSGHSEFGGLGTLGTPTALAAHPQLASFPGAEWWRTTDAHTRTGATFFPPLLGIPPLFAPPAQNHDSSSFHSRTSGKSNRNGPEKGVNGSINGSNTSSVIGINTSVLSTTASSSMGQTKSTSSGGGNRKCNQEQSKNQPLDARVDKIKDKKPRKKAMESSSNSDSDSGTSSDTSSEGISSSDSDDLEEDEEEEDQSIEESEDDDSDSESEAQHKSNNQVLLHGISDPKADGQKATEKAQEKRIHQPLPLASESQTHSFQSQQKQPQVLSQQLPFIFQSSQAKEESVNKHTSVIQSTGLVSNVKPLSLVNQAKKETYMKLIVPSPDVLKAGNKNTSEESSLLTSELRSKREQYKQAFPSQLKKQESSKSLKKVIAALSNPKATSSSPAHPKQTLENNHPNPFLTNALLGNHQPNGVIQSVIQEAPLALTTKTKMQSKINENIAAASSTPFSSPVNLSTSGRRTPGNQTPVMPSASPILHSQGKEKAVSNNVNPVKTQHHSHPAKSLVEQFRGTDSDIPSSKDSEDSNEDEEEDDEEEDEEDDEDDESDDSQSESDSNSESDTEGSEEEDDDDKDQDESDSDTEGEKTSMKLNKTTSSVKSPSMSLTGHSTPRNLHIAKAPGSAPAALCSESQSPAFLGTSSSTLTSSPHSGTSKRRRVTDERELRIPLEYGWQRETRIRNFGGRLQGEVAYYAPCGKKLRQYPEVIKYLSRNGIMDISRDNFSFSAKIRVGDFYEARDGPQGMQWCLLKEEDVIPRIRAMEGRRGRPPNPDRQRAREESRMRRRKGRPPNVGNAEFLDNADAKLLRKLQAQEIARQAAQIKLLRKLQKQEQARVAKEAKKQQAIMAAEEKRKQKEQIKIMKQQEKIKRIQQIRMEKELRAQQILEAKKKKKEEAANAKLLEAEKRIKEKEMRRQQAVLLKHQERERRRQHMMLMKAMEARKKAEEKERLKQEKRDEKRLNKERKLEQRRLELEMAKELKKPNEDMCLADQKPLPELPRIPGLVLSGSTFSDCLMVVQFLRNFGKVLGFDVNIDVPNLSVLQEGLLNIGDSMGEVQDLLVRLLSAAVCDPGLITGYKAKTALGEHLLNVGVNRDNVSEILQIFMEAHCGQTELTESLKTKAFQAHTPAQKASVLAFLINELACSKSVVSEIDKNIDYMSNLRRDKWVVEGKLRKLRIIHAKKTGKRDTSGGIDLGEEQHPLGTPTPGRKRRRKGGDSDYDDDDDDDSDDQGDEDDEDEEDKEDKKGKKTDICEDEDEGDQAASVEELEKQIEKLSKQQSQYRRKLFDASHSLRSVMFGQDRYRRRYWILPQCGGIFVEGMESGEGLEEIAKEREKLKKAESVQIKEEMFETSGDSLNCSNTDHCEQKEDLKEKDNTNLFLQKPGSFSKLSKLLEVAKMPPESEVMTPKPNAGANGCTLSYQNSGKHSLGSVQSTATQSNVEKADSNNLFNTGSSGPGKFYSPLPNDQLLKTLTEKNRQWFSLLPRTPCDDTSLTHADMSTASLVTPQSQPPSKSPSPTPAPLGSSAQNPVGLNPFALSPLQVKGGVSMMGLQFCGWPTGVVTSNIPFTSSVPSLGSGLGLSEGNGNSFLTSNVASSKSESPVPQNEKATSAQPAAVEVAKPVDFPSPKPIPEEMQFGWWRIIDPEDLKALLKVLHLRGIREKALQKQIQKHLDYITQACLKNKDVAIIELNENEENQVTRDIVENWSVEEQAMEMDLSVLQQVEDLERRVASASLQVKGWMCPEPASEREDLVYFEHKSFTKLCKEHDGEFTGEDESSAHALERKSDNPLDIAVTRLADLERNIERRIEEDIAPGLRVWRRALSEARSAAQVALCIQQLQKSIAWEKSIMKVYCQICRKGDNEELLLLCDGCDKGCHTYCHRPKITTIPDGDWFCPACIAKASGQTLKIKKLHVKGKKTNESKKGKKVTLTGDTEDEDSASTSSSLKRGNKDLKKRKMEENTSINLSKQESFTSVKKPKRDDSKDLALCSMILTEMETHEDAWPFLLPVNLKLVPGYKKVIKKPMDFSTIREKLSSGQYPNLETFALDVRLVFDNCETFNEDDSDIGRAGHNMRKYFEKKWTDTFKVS
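BAZ2B (50 nM) with biotin-H3(5-23)K14Ac peptide (50 nM) in PBS pH 7.4, 0.01% Tween-20, preformed 30 min, then compound 30 min at room temperature; top concentration 110uM. AlphaScreen streptavidin donor/nickel chelate acceptor beads (10 ug/mL final), 20 min dark, signal read.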
* marks the source's active call; other numbers are inactive results; ? = inconclusive; . = not tested or not shown; [ ] = remark or other dose. Unless noted, the call rests on the fitted dose curve; in most records, active means well fitted inhibition curve with a large enough effect; inconclusive means small, poorly fitted or top-dose-only effect; inactive means no such curve, though single readings can be large or run the other way.

SMILES | HP1b chromo inh | G9a block | Six1-Eya2 blk | JMJD2A Tudor inh | CtBP-E1A inh | BAZ2B inh
CCN(CC)CCNC(=S)NC(=O)c1cn(-c2ccccc2)nc1-c1ccc(OC)cc1 | 3% | ? | ? | ? | -22 | ?
C#CCOCCOCCOCCNc1nc(N2CCOCC2)nc(N2CCN(C(=O)[C@H](CCCCN)n3cc(CCC(=O)O)nn3)CC2)n1 | 23% | . | 7 | -10% | 2 | .
Cc1ccc(C(=O)NCC(=O)OCc2cc(=O)n3ccsc3n2)cc1 | 36% | 3%[59 µM] | . | 6% | . | -3%
CCOc1ccc(S(=O)(=O)N(C)c2ccc(OCC(=O)Nc3nc(-c4cc(OC)ccc4OC)cs3)cc2)cc1 | 6% | 50µM* | 2 | -14% | -24 | 5%
CCOC(=O)C1(C)NC(c2cccs2)C2C(=O)N(c3ccc(OC)cc3)C(=O)C21 (centres undefined) | 3% | 4% | -2 | 10µM* | -6 | 2%
C/C=C/c1ccc(OCCCCOc2c(OC)cccc2OC)c(OC)c1 | 129% | 49%[59 µM] | 5 | 29% | 35 | 42%
COc1ccc(N/C=C2\C(=O)CCc3c2oc2cc(Cl)c(O)c(Cl)c32)cc1 | -14% | 40µM* | -4 | -36% | . | -37%
Cc1ccc(C(=O)c2cc3c(cc2[N+](=O)[O-])OCCO3)cc1 | -18% | ? | -15 | ? | -6 | 56µM*
Cc1nnsc1C(=O)NNc1ccc(C(C)C)cc1 | 6% | 8.9µM* | 2 | -12% | -1 | -14%
COc1ccc(OC)c(Nc2nc(-c3c(C)nc4ncccn34)cs2)c1 | 0% | 28µM* | ? | ? | -82* | ?
Fc1ccc(-c2noc3ncnc(NCCCN4CCN(c5ccccc5)CC4)c23)cc1 | -6% | ? | . | ? | . | -8%[57.1 µM]
CNCCCOc1ccc(C)cc1OC | -37% | . | 0 | 1.6µM* | 15 | 40µM*
Cc1ccc(C)c(OCC(=O)NCCN(C)C)c1 | 12% | ? | 7 | -21% | 4 | 13%
Cc1ccc(S(=O)(=O)N2CCOCCOCCOCCOCCOCC2)cc1 | 29% | -6% | -2 | -5% | 10 | -28%
CN1C(=O)c2ccccc2Sc2ccc(C(=O)O)cc21 | 21% | 13% | 3 | 2% | 5 | 8%
COc1ccccc1N1CCN(/N=C\c2ccccc2)CC1 | -11% | -13%[0.501 µM] | -8 | -34% | . | ?
CC(C)(C)NCCOc1ccc(Br)cc1 | -33% | 18µM* | 3 | 3.5µM* | 5 | ?
COc1ccc(NC(=O)C2(C)Cc3c(-c4cccc(C(N)=O)c4)ccnc3O2)cc1 (centres undefined) | . | . | -1 | . | 2 | .
CCNC(=O)C1CCCN(C(=O)c2cnc3ccccc3n2)CC1 (centres undefined) | . | . | 9 | . | -1 | .
C[C@H](Cc1ccc(O)c(O)c1)[C@@H](C)Cc1ccc(O)c(O)c1 | . | 0.79µM* | . | . | . | .
CC(NS(=O)(=O)c1ccccc1)C(=O)NC1CCCC1 (centres undefined) | 34% | 61% | 4 | -18% | 6 | -2%
CC(C)C(=O)NC(c1ccc(N(C)C)cc1)c1c(O)ccc2ccccc12 (centres undefined) | 60% | 2.2µM* | 9 | -23% | 0 | -26%
CCCNC(=S)N1CCN(Cc2ccc3c(c2)OCO3)CC1 | ? | 20µM* | -4 | 28µM* | 15 | ?
O=[N+]([O-])c1ccc(-c2nc(C(Cl)Cl)c3ccccc3n2)cc1 | 24% | 22µM* | -4 | -8% | 1 | ?
c1ccc(SCCOCCN2CCc3ccccc3C2)cc1 | 13%[57 µM] | -6%[59 µM] | 7 | -11% | 6 | -16%
SMILES | HP1b chromo inh | G9a block | Six1-Eya2 blk | JMJD2A Tudor inh | CtBP-E1A inh | BAZ2B inh
O=S(=O)(NC1CC1)c1ccc(S(=O)(=O)N(Cc2ccccn2)C2CC2)cc1 | 12% | 71µM* | -3 | -2% | -12 | -25%
Cc1cccc(OCC(=O)Nc2nnc(S(=O)(=O)N3CCc4ccccc43)s2)c1 | -2% | ? | . | -26% | . | -28%
COc1cccc(Nc2nnc(SCN3C(=O)c4ccccc4C3=O)s2)c1 | 37% | ? | 1 | -8% | 6 | 1%
CNC(=O)COC(=O)/C=C/c1ccco1 | 37% | ? | 14 | -14% | . | -7%
CC(CC(=O)Nc1cccc(S(=O)(=O)N2CCCCC2)c1)c1ccccc1 (centres undefined) | 43% | ? | -13 | 6% | 3 | 0%
COc1cc2nc(CN(CCC(C)C)Cc3nc4cc(OC)c(OC)cc4c(=O)[nH]3)[nH]c(=O)c2cc1OC | 50% | ? | -2 | -6% | -10 | 17%
CNC(=S)NNC(=O)c1c(C)nc2cc(C)ccn12 | 15% | ? | 3 | -9% | -4 | -18%
COc1cccc(/C=C2/SC(=S)N(CC(=O)NNC(=O)c3ccccc3OC)C2=O)c1 | 31% | -2%[59 µM] | -8 | 0% | -17 | -14%
O=C(CSc1nnc(NC(=O)C2CC(=O)N(c3ccc(F)cc3)C2)s1)NCC1CCCO1 (centres undefined) | 26% | 45µM* | -1 | -16% | 8 | -6%
COc1ccc(N2C(=O)CC(Sc3nc(C)c4c(n3)CCCC4)C2=O)cc1 (centres undefined) | 34% | -45% | -2 | -13% | 2 | 8%
CCC(COC(C)=O)Nc1nc2c([nH]1)c(=O)n(C)c(=O)n2C (centres undefined) | 32% | . | -4 | -6% | 10 | 5%
Cc1nc(C)c(-c2csc(Nc3ccc(S(N)(=O)=O)cc3)n2)s1 | 35% | ? | -15 | -15% | 0 | -16%
CC(Cc1ccc(O)c(O)c1)C(C)Cc1ccc(O)c(O)c1 (centres undefined) | ? | . | -5 | 22µM* | -5 | .
CCc1ccc(NC(=O)Nc2nnc(N(C)C3CCCCC3)s2)cc1 | -6% | -25%[59 µM] | . | -25% | . | -20%
O=c1c(C(c2ccc(F)cc2)c2c(O)nc3n(c2=O)CCCS3)c(O)nc2n1CCCS2 | 44% | 50µM* | 11 | -17% | -8 | -11%
Cc1[nH]c2ccccc2c1/C=N/NS(=O)(=O)c1ccccc1 | -16% | 50µM* | 5 | ? | 11 | -38%
COc1ccc(-c2nnc(C3CCN(S(=O)(=O)c4cccc(Cl)c4)CC3)o2)cc1 | 25% | 11µM* | . | ? | . | -8%
COc1ccccc1C(=O)Nc1nnc(S(=O)(=O)N2CCCCC2)s1 | 76% | 19% | 0 | -3% | -3 | -19%
Cc1ccccc1-c1n[nH]c(=S)o1 | 39% | 13µM* | 7 | ? | 4 | -35%
O=C(Nc1ccc(F)cc1)c1nc(S(=O)(=O)Cc2ccccc2)ncc1Cl | 22% | . | -9 | -35% | -21 | -36%
O=C(/C=C/c1ccc(O)c(O)c1)NC(=O)c1ccccc1O | ? | 5%[12.7 µM] | -19 | 63µM* | -13 | 50µM*
COc1ccc(CN2CCC(C(=O)N3CCCC(C)C3)CC2)cc1OC (centres undefined) | -16% | 18µM* | 3 | 18µM* | 2 | 50µM*
O=C(N/N=C/c1cc(Br)c(O)c(Br)c1O)c1cccnc1 | 26% | ? | -91* | 50µM* | . | 35µM*

Screening results from PubChem BioAssay.
